From PubChem BioAssay
Shown are actives, neighbours in structure and some others; about 0.84% of the full set was active somewhere.
TR-FRET SRC-2 ct: counter-screen for PPARgamma SRC-2 recruitment agonists: TR-FRET artefact. 200,000 compounds, 0.4% hits. TR-FRET ratio at 8 µM. hits give high values; in the data active means TR-FRET ratio above about 2000
SRC3 TRFRET art: TR-FRET artefact, counter-screen to PPARgamma/SRC-3 agonist assay; PPARgamma/SRC-3 format; hits give high values; TR-FRET ratio at 8 µM; 99,000 compounds, 0.39% hits; in the data active means TR-FRET ratio above about 2000
PPARg SRC1 recr: agonists of human PPARgamma SRC-1 coactivator recruitment; PPARgamma-SRC-1 coactivator recruitment biochemical assay; activation, % at 8 µM; 200,000 compounds, 0.41% hits; AID 631; in the data active means activation above about 19%;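 further: 0% = DMSO and 100% = reference agonist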
PPARg SRC-2 ag: PPARgamma-driven SRC-2 recruitment agonism. 200,000 compounds, 0.34% hits. activation, % at 8 µM. P37231. PPARgamma LBD-SRC-2 recruitment, biochemical;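 further: 0% = vehicle and 100% = reference agonist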
SRC1 TRFRET art: TR-FRET artefact, counter-screen to PPARgamma/SRC-1 agonist assay; TR-FRET detection artefact counter-screen, emission ratio; hits give high values; TR-FRET ratio at 8 µM; 99,000 compounds, 0.34% hits; AID 1051; in the data active means TR-FRET ratio above about 2300
PPARg SRC-3 ag: PPARgamma-driven SRC-3 recruitment agonism; P37231; biochemical PPARgamma/SRC-3 coactivator recruitment assay; activation, % at 8 µM; 200,000 compounds, 0.26% hits; AID 731; in the data active means activation above about 23%;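 further: 0% = DMSO and 100% = reference agonist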
PPARg SRC2 conf: human PPARgamma SRC-2 recruitment agonism, confirmation; activation, % at 8 µM; 790 compounds, 52% hits; biochemical SRC-2 recruitment by PPARgamma; shares compounds with PPARg SRC-3 ag;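 further: 0% = vehicle alone and 100% = reference agonist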
PPARg SRC1 ag: human PPARgamma SRC-1 recruitment agonism, confirmation | shares compounds with PPARg SRC-3 ag | 790 compounds, 43% hits | AID 1300 | PPARgamma–SRC-1 coactivator recruitment biochemical assay | activation, % at 8 µM; in the data active means activation above about 20%;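 further: 0% = vehicle wells and 100% = reference agonist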
PPARg SRC3 ag: confirmation of agonists of SRC-3 recruitment by human PPARgamma; activation, % at 8 µM; shares compounds with PPARg SRC-3 ag; biochemical PPARgamma-SRC-3 coactivator recruitment, agonist mode; 790 compounds, 29% hits; in the data active means activation above about 24%;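 further: 0% = vehicle wells and 100% = reference agonist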
Target sequence (P37231 whole entry, looked up): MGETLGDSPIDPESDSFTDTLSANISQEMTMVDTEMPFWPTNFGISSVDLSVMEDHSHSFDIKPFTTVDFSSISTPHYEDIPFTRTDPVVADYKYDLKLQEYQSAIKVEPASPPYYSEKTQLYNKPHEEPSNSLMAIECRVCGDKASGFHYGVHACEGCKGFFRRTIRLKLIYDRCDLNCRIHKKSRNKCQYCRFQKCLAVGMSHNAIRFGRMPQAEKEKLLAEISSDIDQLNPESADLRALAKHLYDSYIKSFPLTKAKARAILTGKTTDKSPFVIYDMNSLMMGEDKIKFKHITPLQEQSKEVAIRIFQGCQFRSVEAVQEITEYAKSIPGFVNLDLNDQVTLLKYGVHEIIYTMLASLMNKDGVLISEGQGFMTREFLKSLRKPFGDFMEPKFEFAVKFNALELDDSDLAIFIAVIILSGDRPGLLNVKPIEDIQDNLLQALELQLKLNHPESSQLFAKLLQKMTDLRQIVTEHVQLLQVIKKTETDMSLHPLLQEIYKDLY
Target sequence (Q9Y6Q9 whole entry, looked up): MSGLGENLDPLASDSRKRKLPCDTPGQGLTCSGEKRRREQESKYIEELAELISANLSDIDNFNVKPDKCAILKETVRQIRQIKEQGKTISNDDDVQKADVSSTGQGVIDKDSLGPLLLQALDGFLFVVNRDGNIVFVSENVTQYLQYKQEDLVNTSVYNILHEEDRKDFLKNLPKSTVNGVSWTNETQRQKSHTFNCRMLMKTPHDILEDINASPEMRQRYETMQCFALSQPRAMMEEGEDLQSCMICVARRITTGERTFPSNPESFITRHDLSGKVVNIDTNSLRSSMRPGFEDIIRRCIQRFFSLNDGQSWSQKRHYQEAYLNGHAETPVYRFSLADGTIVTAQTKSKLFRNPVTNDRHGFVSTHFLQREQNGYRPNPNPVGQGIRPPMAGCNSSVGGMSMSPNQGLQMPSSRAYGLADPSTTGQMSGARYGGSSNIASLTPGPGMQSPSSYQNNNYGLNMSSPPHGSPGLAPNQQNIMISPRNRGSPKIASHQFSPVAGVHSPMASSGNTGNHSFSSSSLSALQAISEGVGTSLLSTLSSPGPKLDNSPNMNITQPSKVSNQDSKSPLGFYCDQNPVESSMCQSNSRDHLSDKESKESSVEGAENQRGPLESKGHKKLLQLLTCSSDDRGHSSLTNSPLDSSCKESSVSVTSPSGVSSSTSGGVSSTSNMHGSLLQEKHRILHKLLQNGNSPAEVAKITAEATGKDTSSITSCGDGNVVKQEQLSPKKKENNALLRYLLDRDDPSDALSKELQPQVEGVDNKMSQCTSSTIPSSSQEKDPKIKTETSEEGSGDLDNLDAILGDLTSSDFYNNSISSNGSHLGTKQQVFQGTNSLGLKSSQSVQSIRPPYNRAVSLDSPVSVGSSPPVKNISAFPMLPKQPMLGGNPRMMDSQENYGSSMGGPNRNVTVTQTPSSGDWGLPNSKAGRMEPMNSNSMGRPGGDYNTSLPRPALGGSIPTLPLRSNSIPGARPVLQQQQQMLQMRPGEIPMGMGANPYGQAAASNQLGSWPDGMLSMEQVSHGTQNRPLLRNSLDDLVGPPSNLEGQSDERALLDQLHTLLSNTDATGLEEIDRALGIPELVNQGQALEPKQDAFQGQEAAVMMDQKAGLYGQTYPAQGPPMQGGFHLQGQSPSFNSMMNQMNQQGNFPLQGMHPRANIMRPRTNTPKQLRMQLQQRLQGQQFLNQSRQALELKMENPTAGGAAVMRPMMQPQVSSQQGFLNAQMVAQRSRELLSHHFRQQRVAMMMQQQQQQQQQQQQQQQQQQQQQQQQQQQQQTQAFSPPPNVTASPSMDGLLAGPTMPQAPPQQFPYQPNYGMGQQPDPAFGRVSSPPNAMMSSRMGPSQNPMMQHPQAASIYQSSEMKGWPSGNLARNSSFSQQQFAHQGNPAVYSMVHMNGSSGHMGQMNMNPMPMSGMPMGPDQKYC
* hit, by the source's call; . = not tested or not shown. Unless noted, no stated cut-off is given here; in the data, active means activation above about 22%; inactive means the rest.

SMILES	TR-FRET SRC-2 ct	SRC3 TRFRET art	PPARg SRC1 recr	PPARg SRC-2 ag	SRC1 TRFRET art	PPARg SRC-3 ag	PPARg SRC2 conf	PPARg SRC1 ag	PPARg SRC3 ag
COc1ccc(-n2c(-c3ccco3)n[nH]c2=S)cc1	1858	.	22*	14	.	21	20	11	13
Cc1ccc2nc(NC(=O)CSc3ncnc4c3oc3ccccc34)sc2c1	1748	.	30*	10	.	14	33*	22*	19
COc1cc(OC)nc(/N=C/N(C)C)n1	1693	1555	5	0	1872	-1	.	.	.
O=C1CC(N2CCN(c3ncccn3)CC2)C(=O)N1CCc1ccccc1 (stereo not drawn)	1486	1549	-4	3	1661	8	.	.	.
Cc1ccc(-n2ncc3c(SCc4ccccn4)ncnc32)c(C)c1	1617	1583	-5	-7	1870	-3	.	.	.
O=S(=O)(c1ccc(OCC(O)CNC23CC4CC(CC(C4)C2)C3)c(Cl)c1)N1CCOCC1 (stereo not drawn)	1672	1628	1	7	1798	5	.	.	.
CCOC(=O)C1=C(C)OC(N)=C(C#N)C1c1cc2c(cc1[N+](=O)[O-])OCO2 (stereo not drawn)	1707	1756	11	6	1761	6	.	.	.
O=C(Nc1ccc2c(c1)OCCO2)c1cc2sccc2n1Cc1ccc(F)cc1	1828	.	7	14	.	12	.	.	.
O=c1oc(-c2ccco2)nc2c1cnn2-c1ccccc1	1579	.	20*	14	.	3	7	16	23
N#Cc1cc2c(nc1SCc1ccc(Cl)cc1)CCCC2	1440	.	0	1	.	-10	.	.	.
O=C(C1=C[C@@H](c2ccc(C(F)(F)F)cc2)C[C@@H](OCc2ccc(CO)cc2)O1)N1CCOCC1	1870	1614	7	24*	1750	1	.	.	.
COc1ccccc1-n1cnnc1SCC(=O)NCC1CCCO1 (stereo not drawn)	1543	1619	4	2	1788	0	.	.	.
COC(=O)c1cc(Cl)c(NC(=O)c2ccc(C(C)(C)C)cc2)cc1OC	1607	.	5	8	.	20	.	.	.
O=C(CSc1nnc2ccccn12)NNC(=O)c1ccc(F)cc1	1544	1690	6	3	1918	-1	.	.	.
C=CCn1c(NC(C)c2cc(Cl)ccc2O)nc2ccccc21 (stereo not drawn)	1650	.	41*	27*	.	28*	19	32*	31*
CCOCCCNS(=O)(=O)c1ccc(NC(=O)Cc2c(F)cccc2Cl)cc1	1332	1708	2	-3	1678	-1	.	.	.
Cc1ccc2[nH]c3c(=S)nc[nH]c3c2c1	2733*	2834*	23*	38*	2302	22	14	5	10
O=c1oc2cc(O)ccc2c2ccccc12	2392*	.	28*	47*	.	60*	30*	17	22
O=C(CSc1ncnc2c1oc1ccccc12)Nc1cccc(C(F)(F)F)c1	2069*	.	21*	35*	.	29*	30*	20*	18
N#Cc1cc2c(nc1SCc1ccccc1)CCCC2	1574	1643	7	2	2031	1	.	.	.
Cc1nn(CCCC(=O)Nc2cccnc2Cl)c(C)c1[N+](=O)[O-]	1493	1445	-5	-3	1839	0	.	.	.
CC(=O)Nc1c(O)nc(SCC(=O)Nc2cccc(C)c2)[nH]c1=O	1625	.	-1	0	.	2	.	.	.
Cn1c(=S)[nH]c2scc(-c3cccs3)c2c1=O	2702*	2495*	50*	42*	3197*	27*	57*	41*	37*
Cc1cnc(NC(=O)c2ccc(OCC3CCCO3)cc2)s1 (stereo not drawn)	1718	1284	12	4	1826	7	.	.	.
Cc1cc2ccccc2n1CCNC(=O)c1ccc(S(=O)(=O)N2CCCCC2)cc1	3753*	.	24*	26*	.	44*	93*	80*	70*
SMILES	TR-FRET SRC-2 ct	SRC3 TRFRET art	PPARg SRC1 recr	PPARg SRC-2 ag	SRC1 TRFRET art	PPARg SRC-3 ag	PPARg SRC2 conf	PPARg SRC1 ag	PPARg SRC3 ag
COc1cccc(CN2CCNC(=O)C2CC(=O)NCCOc2cccnc2)c1 (stereo not drawn)	1375	1293	6	-10	1600	-5	.	.	.
CCOc1ccccc1-c1c2cc(O)c(=O)cc-2oc2cc(O)c(O)cc12	1524	1809	4	17	1827	6	.	.	.
O=C(CNC1CCCC1)Nc1ccc(N2CCCCCC2)cc1	1860	1650	20*	8	1797	6	1	0	1
COc1ccc(NC(=S)N(CCCN2CCCC2)Cc2cccn2Cc2ccc(Cl)cc2)cc1Cl	1742	1674	8	3	2016	2	.	.	.
CCCCNC(=S)Nc1ccccc1Cc1ccccc1	1511	1605	5	3	1788	4	.	.	.
COCCCNc1oc(-c2cccs2)nc1S(=O)(=O)c1ccc(C)cc1	1478	1632	15	-2	1713	33*	2	14	16
c1cc2c(cnc3cscc32)s1	2391*	2526*	49*	53*	3316*	29*	62*	51*	42*
Cc1ccc(-n2c(-c3ccccc3)n[nH]c2=S)cc1	2299*	.	20*	35*	.	27*	35*	28*	26*
CCCCOC(=O)CNc1n[nH]c(=S)[nH]c1=O	2722*	.	48*	66*	.	95*	80*	61*	55*
Cc1cc2cc(CNC(=O)c3cc4ccccc4o3)ccc2n1C	2988*	.	22*	18	.	32*	41*	32*	23
O=C(O)CC1NC(=O)N(C2CCCCC2)C1=O (stereo not drawn)	1521	1704	3	-3	1927	0	.	.	.
CCC(OC(=O)c1cc2sccc2n1C)C(=O)NCC1CCCO1 (stereo not drawn)	1531	.	22*	11	.	11	12	17	17
Nc1cc(C(F)(F)F)ccc1-n1cccc1	1516	1614	5	-5	2025	4	.	.	.
Cc1cccc(-n2c(=S)[nH]c3sc4c(c3c2=O)CCc2ccccc2-4)c1	2315*	2699*	26*	36*	2821*	21	34*	22*	24*
CCn1cc(/C=C/C(=O)Nc2c(C)nn(Cc3ccccc3C)c2C)cn1	1623	1692	4	6	1839	-2	.	.	.
COc1ccccc1Nc1nc2ccccc2[nH]1	1580	.	11	8	.	27*	8	7	4
